High-throughput results from PubChem.
Vaccinia mCherry: qHTS for Stage-Specific Inhibitors of Vaccinia Orthopoxvirus: mCherry Reporter Primary qHTS; Potency, µM (highest dose often 36.5 µM), most hits filed as inhibitors; Vaccinia virus mCherry reporter infection, fluorescence; AID 720579, 2013; 310,000 tested, 0.63% active; calls by dose curve; tested in A549 cells; note: nearly all actives have a fitted effect of over 35% in size
HCV inh: qHTS Assay for Inhibitors of Hepatitis C Virus (HCV); Huh7.5.1 HCVcc-Cre infection, luciferase reporter, 44 h; Potency, µM (doses to about 41.8 µM), most hits filed as inhibitors; 340,000 tested, 3.4% active; AID 651820, 2012; active = well fitted inhibition curve with a large enough effect; inconclusive = small, poorly fitted or top-dose-only effect, or another doubt; inactive = no such curve, though single readings can be large or run the other way
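Compounds are dispensed onto cells plated 4 h earlier at 1,000 per well, with HCVcc-Cre virus (about 0.5 moi) added next. Following 44 h of culture, luminescent signal is measured for 15 sec after 15 min with substrate at room temperature.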
FMDV inh: High Throughput Screening for Foot and Mouth Disease Virus Antivirals; Potency, µM (titrated, usually from 57.9 µM), usual class: inhibitors; FMDV antiviral cell-based qHTS; 410,000 tested, 1.2% active; calls by dose curve; tested in HEK293T cells; note: read-out not given here; nearly all actives have a fitted effect of over 45% in size
Vaccinia Venus: qHTS for Stage-Specific Inhibitors of Vaccinia Orthopoxvirus: Venus Reporter Primary qHTS; Vaccinia virus Venus reporter expression, fluorescence; Potency, µM (doses to about 36.5 µM), hits mostly inhibitors; 330,000 tested, 0.46% active; calls by dose curve; tested in A549 cells; note: nearly all actives have a fitted effect of over 30% in size
HCMV inh: qHTS Assay for inhibitors of the human cytomegalovirus (HCMV). HFF cells, HCMV-luciferase reporter, 72 h; hits give low values. activity change, negative = inhibition, % at 57.5 µM. 410,000 tested, 4.5% active; in the data active = activity change below about -60%; inconclusive = no clear call, values can overlap the other calls; inactive = above about -39%
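Steps: HFFs plated, 16 h 37C; compounds added; HCMV-luciferase added to MOI 1 PFU/cell; 72 h 37C; OneGlo reagent, 5 min room temperature; luminescence read, normalized to controls.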
Each line names hits and unclear results; the compound was inactive in the other large screens. Most compounds without a hit are left out; they make up all but 7.3% or so of the library.

COc1ccc(-c2nc(CSCC(=O)N3CCN(c4ccc(OC)cc4)CC3)c(C)o2)cc1	Vaccinia Venus inconclusive (no result: HCV inh)
CCCCCCCCCCCCCCCC[n+]1ccc(C)cc1	Vaccinia mCherry inconclusive, Vaccinia Venus 28µM (no result: HCV inh, FMDV inh, HCMV inh)
Cc1cc(C(C)(C)C)cc(C)c1Cn1c2[n+](c3ccc(C(F)(F)F)cc31)CCCCC2	HCV inh 7.1µM, FMDV inh 28µM, HCMV inh -95
COC(=O)c1c(-c2ccc(Cl)cc2)noc1N1CCN(c2cccc(OC)c2)CC1	FMDV inh inconclusive, HCMV inh -72 (no result: HCV inh)
O=C(Nc1cccc(F)c1)c1cc(S(=O)(=O)NCCC2=CCCCC2)ccc1F	HCV inh inconclusive, Vaccinia Venus inconclusive, HCMV inh -72
COc1ccccc1-c1cc(C(F)(F)F)nc(S(=O)(=O)CCCC(=O)Nc2cccnc2Cl)n1	Vaccinia mCherry inconclusive, HCV inh inconclusive, FMDV inh 14.1µM, Vaccinia Venus inconclusive, HCMV inh -90.1
O=C(Nc1ccc(Nc2ccccc2)cc1)c1c(Cl)cccc1Cl	Vaccinia mCherry inconclusive, HCV inh 10µM, HCMV inh -75
COc1ccccc1N1CCN(S(=O)(=O)CCNC(=O)CCc2ccccc2)CC1	FMDV inh inconclusive, HCMV inh -85.7 (no result: HCV inh)
CC(=O)c1ccccc1NC(=O)COC(=O)c1c(C)nn(-c2ccccc2)c1C	HCV inh inconclusive (no result: Vaccinia mCherry, Vaccinia Venus)
CCCS(=O)(=O)NCc1c(C)ncc2c1CCN(C(=O)c1cccc(C(F)(F)F)c1)C2	none (no result: HCV inh, HCMV inh)
Cc1cc(Cl)ccc1NC(=O)C(=O)NCc1ccco1	Vaccinia Venus inconclusive (no result: HCV inh)
COCCN(C)c1ccc2c(-c3ccccc3OC)noc2n1	none (no result: Vaccinia mCherry, HCV inh, FMDV inh, Vaccinia Venus)
COc1cccc(Cn2c(=O)c(-c3cccs3)nc3cnc(N4CCN(C)CC4)nc32)c1	none (no result: Vaccinia mCherry, HCV inh, Vaccinia Venus, HCMV inh)
O=C(NCc1ccccn1)c1cnn(-c2nccc(-c3ccccc3F)n2)c1C1CC1	none (no result: HCV inh, HCMV inh)
O=[N+]([O-])c1cccc(NC(=S)N2CCN(c3ccccn3)CC2)c1	HCV inh inconclusive, HCMV inh -65
COc1cccc(-c2cc(C(=O)NCC3CCCO3)on2)c1 (configuration not stated)	none (no result: Vaccinia mCherry, Vaccinia Venus)
CO[C@H]1[C@H](NC(=O)c2cccs2)c2ccccc2C12CCN(Cc1cccn1-c1cccnc1)CC2	none (no result: HCV inh, HCMV inh)
CC(=NNC(=S)N1CCCCCC1)c1cccc2cccnc12	Vaccinia mCherry inconclusive, HCV inh inconclusive, Vaccinia Venus inconclusive, HCMV inh -75
C#Cc1ccc(NC(=O)C2(C)CCN2C(=O)Cc2ccc(C(C)C)cc2)cc1 (configuration not stated)	FMDV inh inconclusive, HCMV inh -82 (no result: HCV inh)
CC(C)CC(Nc1ncnc2scc(-c3ccccc3)c12)C(=O)O (configuration not stated)	none (no result: Vaccinia mCherry, Vaccinia Venus)
COc1cc(OC)cc(C(=O)NCC(=O)N2CC=C(c3ccccc3)CC2)c1	Vaccinia mCherry inconclusive, HCV inh inconclusive, Vaccinia Venus inconclusive
CCOc1ccccc1CNC(=O)c1ccc(Cn2c(SCc3ccccc3)nc3cccnc32)cc1	none (no result: HCV inh)
CC(OC(=O)c1cccc(-n2cnnn2)c1)C(=O)Nc1cccc(Cl)c1 (configuration not stated)	HCV inh 8.9µM
O=C(Nc1ccc(F)cc1)N1CC(=O)N2[C@H](CO)[C@@H](c3ccc(Br)cc3)[C@H]2C1	none (no result: Vaccinia mCherry, HCV inh, FMDV inh, Vaccinia Venus)
COc1ccc(CN2CCCC(c3nc(-c4ccncc4)ncc3-c3ccccc3)C2)cc1OC (configuration not stated)	none (no result: HCV inh, HCMV inh)
CCOc1ccc(NC(=O)c2ccc(F)c(S(=O)(=O)NCc3ccc4c(c3)OCO4)c2)cc1	Vaccinia mCherry inconclusive, FMDV inh inconclusive, Vaccinia Venus inconclusive, HCMV inh -81 (no result: HCV inh)
CSC1=NC(C(Cl)(Cl)Cl)N=C(c2ccc(C)cc2)N1 (configuration not stated)	HCV inh inconclusive, Vaccinia Venus inconclusive, HCMV inh -71
C[C@H]1[C@H](C)CC[C@]2(C(=O)O)CC[C@]3(C)C(=CC[C@@H]4[C@@]5(C)C[C@@H](O)[C@H](O)C(C)(C)[C@@H]5CC[C@]43C)[C@H]12	Vaccinia mCherry inconclusive, Vaccinia Venus 12.6µM (no result: HCMV inh)
Cc1cc(C)c2sc(N(CCCN(C)C)C(=O)c3ccc(S(=O)(=O)N4CCCc5ccccc54)cc3)nc2c1	HCV inh inconclusive, FMDV inh inconclusive, HCMV inh -61 (no result: Vaccinia mCherry, Vaccinia Venus)
Cc1cc(CNC(=O)c2cc(-c3ccccc3)nc3ccccc23)nn1C	none
CCOc1ccccc1OCC(=O)Nc1cccc(S(=O)(=O)N2CCCCCC2)c1	HCV inh inconclusive
O=C(c1cc(COc2ccc(F)cc2Cl)on1)N1CCC(OCc2cccnc2)CC1	HCMV inh -68
CN(C)c1ccc(CN(C(=O)C2COc3ccccc3O2)C2CCS(=O)(=O)C2)cc1 (configuration not stated)	none (no result: HCV inh)
O=C(OC(C(=O)N1CCOCC1)c1ccccc1)c1c2c(nc3ccccc13)CCCC2 (configuration not stated)	none (no result: HCV inh, FMDV inh, HCMV inh)
Cc1ccc(NC(=O)Cn2c(O)c(N=NC(=O)c3cc4ccccc4cc3O)c3ccccc32)cc1	HCV inh inconclusive, HCMV inh -101.3
COc1cccc(-c2nc(CS(=O)(=O)CC(=O)NCc3ccc(C)cc3)c(C)o2)c1	none (no result: HCV inh)
CCN(CC)c1ccc2c(c1)OC(N)=C(C#N)C2c1cccnc1 (configuration not stated)	Vaccinia mCherry inconclusive, HCV inh inconclusive, FMDV inh inconclusive, HCMV inh -85.0
O=c1oc2cc(OCCO)ccc2c2c1CCCC2	none (no result: Vaccinia mCherry, Vaccinia Venus)
Cc1ccc(-n2c(C)cc(/C=C3\SC(=O)NC3=O)c2C)cc1	none (no result: Vaccinia mCherry, Vaccinia Venus)
COc1ccc(C(=O)/C=C/Sc2nc3ccccc3o2)cc1	HCV inh inconclusive, FMDV inh inconclusive, HCMV inh -105.1
COc1ccc(NC(=O)c2ccco2)cc1NC(=O)c1ccco1	none
Cc1ccc(C(=O)Nc2c(C(=O)Nc3ccc(C)c(C)c3)sc3nc(C)cc(C)c23)cc1	Vaccinia mCherry inconclusive, Vaccinia Venus inconclusive, HCMV inh -106.9 (no result: HCV inh)
Nc1nc(N)nc(-c2cccc([N+](=O)[O-])c2)n1	none (no result: HCV inh)
c1ccc(-c2csc3ncnc(NCC4COc5ccccc5O4)c23)cc1 (configuration not stated)	Vaccinia mCherry inconclusive, HCV inh 0.562µM, FMDV inh 28.2µM, Vaccinia Venus inconclusive, HCMV inh -87.7
CCc1ccccc1NC(=O)CSc1ncc2c(n1)-c1ccccc1N(Cc1ccc(C)cc1)S2(=O)=O	none (no result: HCV inh)
CCOc1ccccc1N1CCN(CC(O)COC2CCCc3ccccc32)CC1 (configuration not stated)	Vaccinia mCherry inconclusive, HCV inh 11µM
COc1cccc(N2CCN(C(=O)c3ccc(CS(=O)Cc4ccc(Cl)cc4)o3)CC2)c1 (configuration not stated)	HCV inh inconclusive
CCN(Cc1ccccc1)Cc1c(O)ccc2oc(C)c(C(=O)Nc3ccccc3C)c12	HCMV inh inconclusive (no result: HCV inh)
Cc1nc2ccccc2c2oc(C(=O)NCCN3CCN(C)CC3)cc12	HCMV inh -69.8
CCN(C(=O)c1cn(-c2cccc(OC)c2)c(=O)c2ccccc12)c1ccccc1C	HCMV inh -69.9 (no result: HCV inh)
Cc1ccc(-c2nnc(Nc3cccc(Cl)c3)c3ccccc23)cc1S(=O)(=O)NCC1CCCO1 (configuration not stated)	HCMV inh -65 (no result: HCV inh)
